PubChem BioAssay

tested on: XIP peptide (Xip251-270) binding; assay: XIP fragment 251-270 binding compounds – biochemical, small-molecule microarray, fluorescence 635/667 nm, 0.1 µg/mL protein, primary screen (AID 1182); conditions: fluorescent protein binding, 635 nm, higher = more signal, called active from +8 up or from −8 down

Composite z-score, inactive:
COC(=O)c1c(CC[C@@H](CO)NC(=O)N2CCC[C@H]2Cn2cc(Cc3ccccc3)nn2)oc(C(C)=O)c1C(=O)OC 2.25
O=C(NCc1ccccc1)[C@@H]1c2ccccc2C(=O)N(Cc2ccccc2C(F)(F)F)[C@H]1c1ccc(CO)cc1 0.55
O=C(NCCCCCNC(=O)/C(Cc1ccccc1)=N/O)OCc1ccccc1 -0.333
C=C[C@@H](COC(C)=O)N(C(=O)OC(C)(C)C)S(=O)(=O)c1ccc(Br)cc1 0.805
CCOC(=O)C[C@H]1[C@H](OC(=O)c2ccccc2-c2ccccc2)[C@@H](NC(=O)c2ccc(-c3ccccc3)cc2)c2cc(OCCCO)ccc2N1C(=O)c1ccc2ccccc2n1 -0.07
CCOC(=O)C[C@H]1[C@H](OC(=O)c2cc3ccccc3oc2=O)[C@@H](NC(=O)Cc2ccc(OC)cc2)c2cc(OCCCO)ccc2N1C(=O)c1ccc2ccccc2n1 -0.426
O=C1O[C@H](c2ccccc2)[C@H](c2ccccc2)N2[C@H]1[C@@H](C(=O)Nc1nc3ccccc3s1)[C@]1(C(=O)Nc3ccc(C#CC4(O)CCCCCC4)cc31)[C@H]2c1ccccc1OCCO 0.0536
COC(=O)[C@@]1(Cc2ccccc2N=[N+]=[N-])N=C(c2ccc(OCCCO)cc2)O[C@H]1c1ccccc1N=[N+]=[N-] 0.764
CC(c1ccccc1)C(O)C1C=CC2C(=O)N(c3ccccc3)C(=O)C2N1Nc1ccc([N+](=O)[O-])cc1 (stereo unspecified) 0.725
CN1C(=O)C2C=CC(C(O)c3ccc(F)cc3)N(Nc3ccccc3)C2C1=O (stereo unspecified) 0.477
CCCC[C@@H]1C[C@H]1[C@@H](NC(=O)Cc1ccccc1)c1ccc(-c2ccccc2)cc1 0.33
O=C1C[C@@](C(=O)NCCN2CCOCC2)(c2ccc([N+](=O)[O-])cc2)[C@@H](c2ccc(CO)cc2I)N1C1CCCCC1 -0.026
COC(=O)[C@@]1(Cc2ccc(F)cc2)[C@H]2c3cc(C(=O)N4CCCC4)n(CCc4ccc(O)c(O)c4)c3C[C@H]2CN1C(=O)c1ccccc1 1.19
COC(=O)C(CC#Cc1ccc2c(c1)[C@]1(C(=O)N2)[C@H](c2ccccc2OCCO)N2[C@H](c3ccccc3)[C@H](c3ccccc3)OC(=O)[C@H]2[C@@H]1C(=O)NC[C@H](O)c1ccccc1)C(=O)OC 1.8
COc1ccc(-c2nc(-c3ccccc3)c3c(c2C)CO[Si]3(C(C)C)C(C)C)cn1 -0.447
C=CCC(OC(C)=O)[C@@H]1[C@@H](N(Cc2cc3ccccc3o2)C(=O)c2ccc(C)cc2)c2cc(OCCCO)ccc2N1C(=O)Cc1ccc(OC)cc1 (stereo partly specified) -0.23
COc1ccc([Si](C)(C)[C@@H]2[C@@H](CC(=O)N(CCO)Cc3ccccc3)O[C@]3(C(=O)N(c4ccccc4)c4ccccc43)[C@H]2C)cc1 0.153
O=C1OCC=C[C@H]2OC34C=CCN(c5ccc(Cl)cc5)C(=O)[C@H]3N(CCO)C(=O)[C@@H]4[C@@H]12 (stereo partly specified) -0.0292
O=C1OCCC=C[C@H]2OC34C=CCN(Cn5nnc6ccccc65)C(=O)[C@H]3N(CCCCCCO)C(=O)[C@@H]4C12 (stereo partly specified) 1.62
CC(C)(C)N1CC=CC23O[C@@H]4C=CCOC(=O)[C@@H]4[C@H]2C(=O)N(CCCCCCO)[C@@H]3C1=O (stereo partly specified) -0.196
[N-]=[N+]=NCc1ccccc1[C@H]1OC(c2ccc(OCCCO)cc2)=N[C@@]1(CCS(=O)(=O)c1ccccc1)C(=O)NCC(O)CO (stereo partly specified) 1.2
C=C(/C(=C/C[C@H](OC(C)=O)c1cccc(OCCO)c1)c1cnc2ccccc2c1)C(C)C -0.328
COCCOC(=O)N1C(=O)[C@@]2(c3cc(C#CCCO)ccc31)[C@H](c1ccccc1OCCO)N1[C@H](c3ccccc3)[C@H](c3ccccc3)OC(=O)[C@H]1[C@@H]2C(=O)Nc1nc2ccccc2s1 1.45
Cc1cc(C)c(C(O)C2C=CC3C(=O)NC(=O)C3N2Nc2ccc(Cl)cc2Cl)c(C)c1 (stereo unspecified) 0.696
C=C(COC)/C(=C/C[C@H](OC(=O)c1ccncc1)c1ccccc1OCCO)c1cnc2ccccc2c1 0.683
CCOC(=O)C1=CC[C@@H](c2ccccc2C(F)(F)F)N(S(=O)(=O)c2ccc(C)cc2)[C@H]1c1ccc(C#N)cc1 0.205
OCC1CC(c2ccccc2)=NO1 (stereo unspecified) -0.336
CC(C)(C)OC(=O)CC[C@]1(C(=O)NCC(O)CO)N=C(c2ccc(OCCCO)cc2)O[C@H]1c1ccccc1 (stereo partly specified) 0.0294
COCCOC(=O)N1C(=O)[C@@]2(c3cc(C#Cc4ccc(OC)cc4)ccc31)[C@H](c1ccccc1OCCO)N1[C@H](c3ccccc3)[C@H](c3ccccc3)OC(=O)[C@H]1[C@@H]2C(=O)N1CCCCCCC1 1.93
O=C1C2C=CC(C(O)c3ccccc3)N(Nc3ccccc3F)C2C(=O)N1c1ccccc1 (stereo unspecified) 1.07
CO[C@]12C=C(Br)[C@@H](C[C@@H]1c1cccc(C)c1)[C@@]1(CO1)C2=O 0.177
Cn1cccc1C(O)C1C=CC2C(=O)NC(=O)C2N1Nc1ccc(Cl)cc1Cl (stereo unspecified) 0.789
C=C(C(=O)CC[C@@H](OC(C)=O)c1ccc(CO)o1)C(C)C 0.164
COCCOC(=O)N1C(=O)[C@@]2(c3cc(C#Cc4ccc(OC)cc4)ccc31)[C@H](C(=O)Nc1nc3ccccc3s1)[C@H]1C(=O)O[C@H](c3ccccc3)[C@H](c3ccccc3)N1[C@@H]2c1ccc(O)cc1 -0.363
CCCCCCCCCCC(O)C1C=CC2C(=O)N(C)C(=O)C2N1NC(=O)OC(C)(C)C (stereo unspecified) 0.0658
COC(=O)c1ccc([C@H](NC(=O)c2ccco2)[C@]2(C)C[C@H]2C2CCCCC2)cc1 -0.235
